Key:
Assay in all cases: protein domain microarray probed with biotinylated miRNA; Domain array: 20 mM Tris-HCl pH 7.4, 200 mM KCl, 0.2 mM EDTA, 0.05% NP40, 2 ug/ul heparin, overnight 4 C. ORF array: PBS pH 7.0 with RNase inhibitor, 100 ng RNA; high values mean tight binding
Conditions in all cases: ssRNA
hnRNP-A2/B1 = hnRNP-A2/B1 (Homo sapiens, UniProt P22626)
DAZAP1 = target: T1, DAZAP1 (Homo sapiens, UniProt Q96EP5)
T1 sequence: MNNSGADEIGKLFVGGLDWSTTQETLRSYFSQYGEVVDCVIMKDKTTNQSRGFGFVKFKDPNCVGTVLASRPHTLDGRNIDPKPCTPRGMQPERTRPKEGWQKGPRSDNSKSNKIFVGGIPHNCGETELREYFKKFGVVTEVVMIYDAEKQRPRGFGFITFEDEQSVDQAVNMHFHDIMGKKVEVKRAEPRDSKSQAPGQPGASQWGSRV

ELAVL2 = ELAVL2 (Homo sapiens, UniProt Q12926)
CPEB2 = target: T2, CPEB2 (Homo sapiens, UniProt Q7Z5Q1)
T2 sequence: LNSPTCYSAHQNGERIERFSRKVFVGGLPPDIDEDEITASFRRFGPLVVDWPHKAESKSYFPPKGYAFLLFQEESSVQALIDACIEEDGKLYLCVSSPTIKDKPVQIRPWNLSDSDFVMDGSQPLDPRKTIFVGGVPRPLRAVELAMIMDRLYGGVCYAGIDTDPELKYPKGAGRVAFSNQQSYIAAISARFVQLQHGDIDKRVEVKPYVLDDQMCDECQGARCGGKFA

hnRNP-C1/C2 = hnRNP-C1/C2 (Homo sapiens, UniProt P07910)
CELF6(3) = CELF6(3) (Homo sapiens, UniProt Q96J87)
Matrin-3 = target: T3, Matrin-3 (Homo sapiens, UniProt P43243)
T3 sequence: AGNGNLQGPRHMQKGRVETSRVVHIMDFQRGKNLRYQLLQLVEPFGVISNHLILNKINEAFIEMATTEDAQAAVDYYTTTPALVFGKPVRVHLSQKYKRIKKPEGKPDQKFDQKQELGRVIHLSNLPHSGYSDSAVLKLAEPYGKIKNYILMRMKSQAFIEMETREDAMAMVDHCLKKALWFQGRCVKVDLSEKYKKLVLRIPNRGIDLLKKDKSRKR

PABP3 = PABP3 (Homo sapiens, UniProt Q9H361)
ZCRB1 = ZCRB1 (Homo sapiens, UniProt Q8TBF4)
HNRPLL = target: T4, HNRPLL (Homo sapiens, UniProt Q8WVV9)
T4 sequence: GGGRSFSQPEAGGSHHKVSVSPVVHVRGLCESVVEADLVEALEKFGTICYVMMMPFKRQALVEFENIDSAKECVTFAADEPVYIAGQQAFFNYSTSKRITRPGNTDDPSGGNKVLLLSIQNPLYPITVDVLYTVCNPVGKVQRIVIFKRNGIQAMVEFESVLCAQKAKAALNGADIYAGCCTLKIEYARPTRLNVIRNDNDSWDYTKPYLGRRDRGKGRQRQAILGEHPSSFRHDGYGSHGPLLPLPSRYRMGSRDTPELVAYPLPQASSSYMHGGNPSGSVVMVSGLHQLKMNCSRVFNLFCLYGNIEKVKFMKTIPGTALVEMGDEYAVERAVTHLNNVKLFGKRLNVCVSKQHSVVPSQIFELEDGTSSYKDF

Chain of ELAVL2 (Q12926 20-359): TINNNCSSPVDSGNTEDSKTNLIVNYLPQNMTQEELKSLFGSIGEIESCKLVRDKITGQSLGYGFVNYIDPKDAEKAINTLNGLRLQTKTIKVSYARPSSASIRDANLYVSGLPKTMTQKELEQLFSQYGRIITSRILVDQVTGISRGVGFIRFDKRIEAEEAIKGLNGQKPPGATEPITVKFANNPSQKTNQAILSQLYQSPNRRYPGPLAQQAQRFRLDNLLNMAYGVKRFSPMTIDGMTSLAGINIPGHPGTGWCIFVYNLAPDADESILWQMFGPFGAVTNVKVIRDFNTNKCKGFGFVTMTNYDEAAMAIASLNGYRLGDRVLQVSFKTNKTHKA
Chain of ZCRB1 (Q8TBF4 1-110): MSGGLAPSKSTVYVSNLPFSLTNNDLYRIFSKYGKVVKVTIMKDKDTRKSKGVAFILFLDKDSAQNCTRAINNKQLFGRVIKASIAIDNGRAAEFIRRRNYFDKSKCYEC
Chain of PABP3 (Q9H361 1-390): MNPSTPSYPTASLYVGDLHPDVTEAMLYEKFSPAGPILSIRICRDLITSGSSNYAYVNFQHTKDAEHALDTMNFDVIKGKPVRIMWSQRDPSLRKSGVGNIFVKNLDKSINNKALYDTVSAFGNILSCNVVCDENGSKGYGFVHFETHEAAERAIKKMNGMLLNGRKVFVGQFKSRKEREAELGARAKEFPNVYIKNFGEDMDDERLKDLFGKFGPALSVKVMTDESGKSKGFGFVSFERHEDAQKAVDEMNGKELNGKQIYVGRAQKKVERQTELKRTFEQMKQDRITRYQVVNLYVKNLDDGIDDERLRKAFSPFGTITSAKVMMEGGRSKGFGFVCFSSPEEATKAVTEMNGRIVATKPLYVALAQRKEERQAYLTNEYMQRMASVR
Chain of hnRNP-A2/B1 (P22626 1-210): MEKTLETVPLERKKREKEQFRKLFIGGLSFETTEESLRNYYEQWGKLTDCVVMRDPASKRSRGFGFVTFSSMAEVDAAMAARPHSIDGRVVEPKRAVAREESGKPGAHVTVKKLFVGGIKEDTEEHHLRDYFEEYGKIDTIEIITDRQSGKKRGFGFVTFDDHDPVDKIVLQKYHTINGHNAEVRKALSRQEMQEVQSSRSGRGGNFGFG
Chain of hnRNP-C1/C2 (P07910 1-110): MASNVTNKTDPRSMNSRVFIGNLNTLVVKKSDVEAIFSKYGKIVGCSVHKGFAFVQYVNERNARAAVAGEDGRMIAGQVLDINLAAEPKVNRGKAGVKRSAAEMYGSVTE
Chain of CELF6(3) (Q96J87 372-481): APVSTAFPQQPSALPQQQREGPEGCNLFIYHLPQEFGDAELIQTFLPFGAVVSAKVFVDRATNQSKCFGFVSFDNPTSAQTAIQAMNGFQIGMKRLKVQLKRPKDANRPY

Sequence | binding signal (hnRNP-A2/B1) | binding signal (DAZAP1) | binding signal (ELAVL2) | binding signal (CPEB2) | binding signal (hnRNP-C1/C2) | binding signal (CELF6(3)) | binding signal (Matrin-3) | binding signal (PABP3) | binding signal (ZCRB1) | binding signal (HNRPLL)
UGAGGUAGUAGGUUGUAUAGUU | 1499 ± 4.81 fluorescence intensity | 1600 ± 139 fluorescence intensity | 608.35 ± 0.587 fluorescence intensity | 42.8 ± 2.43 fluorescence intensity | 244.2 ± 0.382 fluorescence intensity | 282 ± 110 fluorescence intensity | 69.3 ± 9.98 fluorescence intensity | 31.2 ± 7.62 fluorescence intensity | 602 ± 7.03 fluorescence intensity | 
AGAGGUAGUAGGUUGCAUAGUU | 3610 ± 47.7 fluorescence intensity | 3900 ± 300 fluorescence intensity | 1660 ± 45 fluorescence intensity | 65.7 ± 16.8 fluorescence intensity | 406 ± 24 fluorescence intensity | 608 ± 73.6 fluorescence intensity | 201 ± 2.89 fluorescence intensity | 119 ± 10.5 fluorescence intensity | 1460 ± 22.6 fluorescence intensity | 123 ± 7.11 fluorescence intensity
UGAGGUAGUAGGUUGUAUGGUU | 2642 ± 18.6 fluorescence intensity | 2980 ± 146 fluorescence intensity | 1210 ± 62.5 fluorescence intensity | 66.6 ± 14.3 fluorescence intensity | 636.15 ± 0.594 fluorescence intensity | 628 ± 29.6 fluorescence intensity | 251.8 ± 1.32 fluorescence intensity | 211 ± 6.4 fluorescence intensity | 1150 ± 9.06 fluorescence intensity | 97.4 ± 6.78 fluorescence intensity
UGAGGUAGUAGGUUGUGUGGUU | 2240 ± 7.74 fluorescence intensity | 2560 ± 130 fluorescence intensity | 1370 ± 72.6 fluorescence intensity | 108 ± 11.6 fluorescence intensity | 742.6 ± 1.1 fluorescence intensity | 653 ± 52 fluorescence intensity | 496.54 ± 0.269 fluorescence intensity | 334 ± 26 fluorescence intensity | 1440 ± 63.3 fluorescence intensity | 120 ± 20.3 fluorescence intensity
CAGUGCAAUGAUGAAAGGGCAU | 2236 ± 9.55 fluorescence intensity | 1540 ± 260 fluorescence intensity | 965 ± 66.1 fluorescence intensity | 35.7 ± 11 fluorescence intensity | 146 ± 4.99 fluorescence intensity | 151 ± 17.8 fluorescence intensity | 116 ± 6.43 fluorescence intensity | 60.5 ± 8.1 fluorescence intensity | 824 ± 79.4 fluorescence intensity | 68.7 ± 5.11 fluorescence intensity
UAGCUUAUCAGACUGAUGUUGA | 255 ± 27.4 fluorescence intensity | 717 ± 152 fluorescence intensity | 653 ± 28.8 fluorescence intensity | 118 ± 118 fluorescence intensity | 162 ± 10.4 fluorescence intensity | 42.1 ± 8.05 fluorescence intensity | 38.7 ± 15.4 fluorescence intensity |  | 189 ± 14.5 fluorescence intensity | 

Reference: article PMC11574364
